Data from the supplement of paper PMC13094657.
± gives the standard deviation of the averaged measurements.

System: MDA-MB-231
Assay: cell viability relative to vehicle unstimulated control (fraction); higher = more viable cells
Conditions: pre-treatment time: 18 h then 24 h IFNg/TNF
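Also: viability of the cells left after supernatant collection, read with Deep Blue dye added for 4 h, as absorbance at 570 nm minus 600 nm.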

Q: For `CC1=C(O)C(=O)C=C2C1=CC=C1[C@@]2(C)CC[C@@]2(C)[C@@H]3C[C@](C)(C(=O)O)CC[C@]3(C)CC[C@]12C` [Tripterin] (compound dose: 10 uM), which cell viability is on record?
A: Its cell viability is 0.0346 ± 0.01.

Q: How did the cell viability turn out when `C=C1CCC2C(/C=C(\C)C(=O)C3(OC(C)=O)CC(C)C(OC(=O)c4ccccc4)C3C1OC(C)=O)C2(C)C` (configuration not stated) [Euphorbia factor L3] (compound dose: 10 uM) was run?
A: Its cell viability is 1.05 ± 0.019.

Q: `C=C1[C@H](OC(C)=O)[C@@H](OC(=O)c2ccccc2)[C@@H](OC(C)=O)C(C)(C)[C@H]2O[C@](O)([C@@H](C)C2=O)[C@@]2(OC(C)=O)C[C@H](C)[C@H](OC(C)=O)[C@@H]2[C@H]1OC(C)=O` [Kansuinine A] (compound dose: 10 uM) was tested. Which cell viability did it give?
A: The cell viability was 0.934 ± 0.028.

Q: How did the cell viability turn out when `CC(C)=CCC[C@@](C)(O)[C@H]1CC[C@]2(C)[C@@H]1[C@H](O)C[C@@H]1[C@@]3(C)CC[C@H](O)C(C)(C)[C@@H]3[C@@H](O[C@@H]3O[C@H](CO)[C@@H](O)[C@H](O)[C@H]3O)C[C@]12C` [(20R)-Ginsenoside Rh1] (compound dose: 10 uM) was run?
A: The cell viability was 0.9611 ± 0.0044.

Q: How did the cell viability turn out when `COc1cc2c3cc1Oc1cc(ccc1O)C[C@@H]1c4c(cc(OC)c(O)c4Oc4ccc(cc4)C[C@H]3N(C)CC2)CCN1C` [Curine] (compound dose: 10 uM) was run?
A: The cell viability was 0.654 ± 0.038.

Q: For `COc1cc(C[C@H]2C(=O)OC[C@@H]2Cc2ccc3c(c2)OCO3)cc(OC)c1OC` [Yatein] (compound dose: 10 uM), which cell viability is on record?
A: The cell viability was 0.9961 ± 0.0012.

Q: `CN1[C@@H]2CC[C@H]1C[C@H](O)C2` [Pseudotropine] (compound dose: 10 uM) was tested. Which cell viability did it give?
A: Its cell viability is 1.052 ± 0.0024.
